We go through 17 compounds from PubChem BioAssay (NCI).

Where “and” joins values, the source holds several entries; their conditions need not be identical. Identical values can stand only once. The panel holds about 79,000 compounds, 15% with a hit somewhere; the sample as a whole holds those more often. Calls of active or inactive are those of the source. No stated cut-off is given here; in the data, active means growth inhibition above about 70%; inactive means the rest.

Assay [1] is described as follows: NCI Yeast Anticancer Drug Screen. Data for the rad50 strain (AID 155).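 Further: 0% = growth of vehicle-only cultures of the same strain.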 The conditions noted are these: S. cerevisiae rad50 strain growth inhibition; at 50.0 µM; stronger effect = higher value. In outline: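 Growth of the mutant yeast was measured after compound exposure and referenced to vehicle-treated cultures.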
Assay [2] is described as follows: NCI Yeast Anticancer Drug Screen. Data for the mec2-1 strain (AID 157). The conditions noted are these: S. cerevisiae mec2-1 strain, at 50.0 µM, stronger effect = higher value. In short, it runs like this:
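Compounds were applied to mec2-1 yeast cells. Their growth was then compared with that of vehicle-treated cultures to give growth inhibition.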

The nature of assay [3]: NCI Yeast Anticancer Drug Screen. Data for the sgs1 mgt1 strain (AID 161).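 Further: 0% = growth of cultures given vehicle only.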 The conditions noted are these: S. cerevisiae sgs1 mgt1 strain, at 50.0 µM, stronger effect = higher value. In outline: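 Compounds are added to genetically altered yeast, and growth is compared with cultures given vehicle alone to give percent inhibition.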
Assay [4] in a line: NCI Yeast Anticancer Drug Screen. Data for the cln2 rad14 strain (AID 165).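 Further: 0% = growth equal to vehicle treated cultures.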 The conditions noted are these: S. cerevisiae cln2 rad14 strain, at 50.0 µM, stronger effect = higher value. In short, it runs like this:
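Strain: cln2 rad14 yeast, altered in cell cycle control and DNA damage repair. Read-out: growth inhibition vs vehicle.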

The nature of assay [5]: NCI Yeast Anticancer Drug Screen. Data for the bub3 strain (AID 167). The conditions noted are these: S. cerevisiae bub3 mutant strain, at 50.0 µM, stronger effect = higher value. In short, it runs like this: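 Whole-cell yeast assay. The mutant strain was incubated with compounds, and growth inhibition was determined by comparison with vehicle-treated cells.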
Assay [6] can be described thus: NCI Yeast Anticancer Drug Screen. Data for the mlh1 rad18 strain (AID 175). The conditions noted are these: S. cerevisiae mlh1 rad18 strain growth inhibition; at 50.0 µM; stronger effect = higher value. In short, it runs like this: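 A repair-deficient yeast strain is exposed to test compound, and growth is scored relative to vehicle-treated controls.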

On to `O=C(Cc1cccc([N+](=O)[O-])c1)Nc1cccc(S(=O)(=O)F)c1`, for which the growth inhibition in assay [1] is 5.8% (inactive); in assay [2] it was -19.6% (inactive); in assay [3] it was -20.3% (inactive); in assay [4] it was -2.9% (inactive); in assay [5], 16.6% (inactive); in assay [6] it was 23.9% (inactive).
Consider `NC(=O)OCCc1c2ccccc2nc2ccccc12`, for which the growth inhibition is 19.6% (inactive) and 47.6% (inactive) in assay [1]; 3.75% (inactive) and 51.5% (inactive) in assay [2]; 11.5% (inactive) and 49.9% (inactive) in assay [3]; 2.6% (inactive) and 42.4% (inactive) in assay [4]; 8.15% (inactive) and 34.1% (inactive) in assay [5]; 16.1% (inactive) and 64.5% (inactive) in assay [6].
As for `O=C1CC23c4ccccc4N4C(=O)CC5OCC=C6CN1C2CC6C5C43` (configuration not stated), the growth inhibition in assay [1] was 4.1% (inactive); in assay [2], -34.5% (inactive); in assay [3], -7.15% (inactive); in assay [4] it was 7.9% (inactive); in assay [5], 12.8% (inactive); in assay [6], 6.8% (inactive).
Consider `CC1(C)N=C(NN=C2CCCCC2)SP1(=O)NNc1ncccn1` (configuration not stated), for which the growth inhibition in assay [1] is 30.1% (inactive); in assay [2] it was 11.7% (inactive); in assay [3] it was 25.8% (inactive); in assay [4] it was 1.95% (inactive); in assay [5] it was 15.1% (inactive); in assay [6], 23.2% (inactive).
For `CC(C)N1CC(COc2cccc3ccccc23)OP1(=O)N(CCCl)CCCl` (configuration not stated), the growth inhibition in assay [1] is 97% (active); in assay [2], 98.7% (active); in assay [3], 52% (inactive); in assay [4] it was 98.3% (active); in assay [5] it was 98.4% (active); in assay [6], 98.4% (active).
In the case of `CN(C)C(=O)c1cc(N(CCCl)CCCl)c([N+](=O)[O-])cc1[N+](=O)[O-]`, the growth inhibition was -2.75% (inactive) in assay [1]; -10.1% (inactive) in assay [2]; -3.35% (inactive) in assay [3]; 2.3% (inactive) in assay [4]; -13.6% (inactive) in assay [5]; 0.3% (inactive) in assay [6].
Regarding `CC1(C)OC2(C)CCC1C(O)C2N1CCCCC1` (configuration not stated), the growth inhibition in assay [1] is -29.6% (inactive); in assay [2], -4.15% (inactive); in assay [3], -13.4% (inactive); in assay [4], 0.75% (inactive); in assay [5] it was -1% (inactive); in assay [6], -8.6% (inactive).
Consider `CC(C)[CH2][Sn]([CH2]C(C)C)([CH2]C(C)C)[C](C)(C)C`, for which the growth inhibition was 99.3% (active) in assay [1]; 99.7% (active) in assay [2]; 99.5% (active) in assay [3]; 99.2% (active) in assay [4]; 99.4% (active) in assay [5]; 99.5% (active) in assay [6].
Take `COc1cc2c(cc1OC)[N+]1(C)CCC3OCCC4C[N+]5(C)CCC26C5CC4C3C61` (configuration not stated): the growth inhibition in assay [1] was 6.15% (inactive); in assay [2], 3.45% (inactive); in assay [3], 2.75% (inactive); in assay [4], -6% (inactive); in assay [5], -6.6% (inactive); in assay [6] it was -13.3% (inactive).
Consider `CC1COC(Nc2cccc3c2CCCC3)=N1` (configuration not stated), for which the growth inhibition was -10.1% (inactive) in assay [1]; -13.7% (inactive) in assay [2]; -10.6% (inactive) in assay [3]; -34% (inactive) in assay [4]; -8.1% (inactive) in assay [5]; 3% (inactive) in assay [6].
Regarding `Cc1nn[n-]n1.N.N.N.N.N.[Cl-].[Co+3]`, the growth inhibition in assay [1] is 4.25% (inactive); in assay [2] it was 6.3% (inactive); in assay [3], 22.1% (inactive); in assay [4] it was 27.9% (inactive); in assay [5] it was 9.6% (inactive); in assay [6], 13.1% (inactive).
With `CN(C)NP(c1ccccc1)c1ccccc1`, the growth inhibition in assay [1] is -2.55% (inactive); in assay [2] it was -3.8% (inactive); in assay [3] it was -5.95% (inactive); in assay [4] it was -6.1% (inactive); in assay [5], -18.2% (inactive); in assay [6] it was 1.1% (inactive).
On to `NC(CCCCCP(=O)(O)O)C(=O)O` (configuration not stated), for which the growth inhibition in assay [1] is -38.8% (inactive); in assay [2], -29.8% (inactive); in assay [3], -63.3% (inactive); in assay [4], -12.3% (inactive); in assay [5] it was -17.4% (inactive); in assay [6], -37.5% (inactive).
For `NC(Cc1cccc(F)c1)c1nn[nH]n1` (configuration not stated), the growth inhibition is -7.6% (inactive) in assay [1]; 2.35% (inactive) in assay [2]; -0.1% (inactive) in assay [3]; -22.8% (inactive) in assay [4]; 1.65% (inactive) in assay [5]; -0.7% (inactive) in assay [6].
As for `N#CC(C#N)/C=C/[Se]c1ccccc1`, the growth inhibition in assay [1] is 14.2% (inactive); in assay [2], 1.65% (inactive); in assay [3] it was 2.1% (inactive); in assay [4], 26.8% (inactive); in assay [5] it was 0.35% (inactive); in assay [6], 3.6% (inactive).
For the compound `CCN(CC)CCc1ccccn1`, the growth inhibition in assay [1] was -13.4% (inactive); in assay [2], -15.5% (inactive); in assay [3] it was -7% (inactive); in assay [4] it was -8.8% (inactive); in assay [5], -14.4% (inactive); in assay [6], 5.5% (inactive).
Regarding `NC(CNC(=O)CBr)C(=O)O` (configuration not stated), the growth inhibition in assay [1] was 6.9% (inactive); in assay [2] it was 18.1% (inactive); in assay [3], -3.25% (inactive); in assay [4], 8.9% (inactive); in assay [5], -4.1% (inactive); in assay [6], -35.2% (inactive).
